Activity calls are given as the source filed them. Rule for the calls: active = hit-call score of the fitted dose curve at least 0.9, where 1 is the maximum; inactive = score below 0.9.
Tests used:
Settings in all cases: mRNA level, 48 h; actives raise or lower the signal
[1] = read-out: Fatty acid synthase (Homo sapiens) (UniProt P49327); test: LTEA_HepaRG_FASN: Life Technologies and Expression Analysis (LTEA) Assay for Fatty Acid Synthase (FASN) using HepaRG (AID 2283448)
Outline: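 Differentiated human HepaRG cells were exposed for 48 h in serum-free induction medium to eight half-log concentrations up to 100 uM in 0.5% DMSO, in duplicate. FASN mRNA was quantified by TaqMan qRT-PCR, normalized to ACTB/GAPDH/POLR2A, and fitted bidirectionally against DMSO.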

[2] = read-out: Cyclin Dependent Kinase Inhibitor 1A (CDKN1A), CDKN1A (gene 1026); test: LTEA_HepaRG_CDKN1A: Life Technologies and Expression Analysis (LTEA) Assay for Cyclin Dependent Kinase Inhibitor 1A (CDKN1A) using HepaRG (AID 2283450)
Outline: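 Gain or loss of CDKN1A transcript is scored by bidirectional fitting against 0.5% DMSO vehicle. Human HepaRG cultures receive chemicals for 48 h across an 8-point series peaking at 100 uM; expression comes from qRT-PCR.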

[3] = read-out: Cyclin D1 (CCND1), CCND1 (gene 595); test: LTEA_HepaRG_CCND1: Life Technologies and Expression Analysis (LTEA) Assay for Cyclin D1 (CCND1) using HepaRG (AID 2283451);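 for AC50: TaqMan qRT-PCR transcript level normalised to ACTB GAPDH and POLR2A housekeeping genes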
Outline: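 Expression change is measured by qRT-PCR in HepaRG cells after 48 h treatment across eight concentrations topping at 100 uM, with duplicate wells and DMSO (0.5%) serving as baseline for bidirectional fitting.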

[4] = read-out: catalase (CAT), CAT (gene 847); test: LTEA_HepaRG_CAT: Life Technologies and Expression Analysis (LTEA) Assay for catalase (CAT) using HepaRG (AID 2283452)
Outline: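 Expression of CAT was quantified by TaqMan qRT-PCR with ACTB/GAPDH/POLR2A normalization after 48 h chemical exposure of HepaRG. Eight-point half-log series, top 100 uM, in 0.5% DMSO; gain or loss fitted against vehicle.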

[5] = read-out: flavin-containing dimethylaniline monooxygenases 3 (FMO3), FMO3 (gene 2328); test: LTEA_HepaRG_FMO3: Life Technologies and Expression Analysis (LTEA) Assay for flavin-containing dimethylaniline monooxygenases 3 (FMO3) using HepaRG (AID 2283453);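 for AC50: FMO3 transcript by TaqMan qRT-PCR normalized to ACTB GAPDH and POLR2A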
Outline: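 HepaRG, 48 h exposure, 8-pt half-log series from 100 uM, 0.5% DMSO vehicle, duplicates; FMO3 transcript by Fluidigm TaqMan qRT-PCR, housekeeping-normalized; gain/loss fit vs DMSO.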

[6] = read-out: Cytochrome P450 (CYP1A1), CYP1A1 (gene 1543); test: LTEA_HepaRG_CYP1A1: Life Technologies and Expression Analysis (LTEA) Assay for Cytochrome P450 (CYP1A1) using HepaRG (AID 2283454)
Outline: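 Using HepaRG cultures with 0.5% DMSO as vehicle, eight-concentration exposures (max 100 uM) lasted 48 h. Transcript levels were measured by TaqMan qRT-PCR and normalized to ACTB, GAPDH and POLR2A.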

[7] = read-out: CFLAR gene, CFLAR (gene 8837); test: LTEA_HepaRG_CFLAR: Life Technologies and Expression Analysis (LTEA) Assay for CFLAR gene using HepaRG (AID 2283455)
Outline: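 HepaRG, 48 h exposure, 8-pt conc-response (100 uM top, half-log), 0.5% DMSO vehicle, duplicates. CFLAR expression by qRT-PCR; ACTB/GAPDH/POLR2A normalization; gain or loss fit vs DMSO baseline.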

[8] = read-out: Forkhead box O1 (FOXO1), FOXO1 (gene 2308); test: LTEA_HepaRG_FOXO1: Life Technologies and Expression Analysis (LTEA) Assay for Forkhead box O1 (FOXO1) using HepaRG (AID 2283456)
Outline: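 Readout is FOXO1 transcript level by multiplexed qRT-PCR against three housekeeping genes, curve-fitted in both directions relative to 0.5% DMSO vehicle. Human HepaRG cultures received chemicals for 48 h, up to 100 uM in half-log steps.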

[9] = read-out: growth arrest and DNA damage 45 (GADD45A), GADD45A (gene 1647); test: LTEA_HepaRG_GADD45A: Life Technologies and Expression Analysis (LTEA) Assay for growth arrest and DNA damage 45 (GADD45A) using HepaRG (AID 2283458)
Outline: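 Differentiated HepaRG cells were exposed in duplicate for 48 h in serum-free induction medium to 8-point half-log concentrations up to 100 uM in 0.5% DMSO. GADD45A mRNA was measured by TaqMan qRT-PCR, normalized to ACTB, GAPDH and POLR2A, with bidirectional fitting versus DMSO.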

[10] = read-out: Forkhead box O3 (FOXO3), FOXO3 (gene 2309); test: LTEA_HepaRG_FOXO3: Life Technologies and Expression Analysis (LTEA) Assay for Forkhead box O3 (FOXO3) using HepaRG (AID 2283459)
Outline: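 HepaRG, 48 h post-dose; 8 conc., half-log from 100 uM, 0.5% DMSO, duplicates; serum-free induction medium. Readout: FOXO3 mRNA, TaqMan qRT-PCR, housekeeping-normalized. Bidirectional curve fit vs DMSO baseline.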

[11] = read-out: ABC Transporter (ABCB1), ABCB1 (gene 5243); test: LTEA_HepaRG_ABCB1: Life Technologies and Expression Analysis (LTEA) Assay for ABC Transporter (ABCB1) using HepaRG (AID 2283460)
Outline: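 Expression of ABCB1 was quantified by qRT-PCR against three housekeeping genes after human HepaRG cultures received test chemicals for 48 hours. Concentrations spanned eight half-log steps topping at 100 uM in 0.5% DMSO; gain or loss of signal was fitted relative to vehicle.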

[12] = read-out: growth arrest and DNA damage 45 (GADD45B), GADD45B (gene 4616); test: LTEA_HepaRG_GADD45B: Life Technologies and Expression Analysis (LTEA) Assay for growth arrest and DNA damage 45 (GADD45B) using HepaRG (AID 2283461)
Outline: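 Human HepaRG monolayers receive chemicals for 48 h at eight half-log concentrations, highest 100 uM, in 0.5% DMSO. Expression is measured by TaqMan qRT-PCR and normalized to ACTB, GAPDH and POLR2A.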

[13] = read-out: ABC Transporter (ABCC3), ABCC3 (gene 8714); test: LTEA_HepaRG_ABCC3: Life Technologies and Expression Analysis (LTEA) Assay for ABC Transporter (ABCC3) using HepaRG (AID 2283462)
Outline: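 Transcriptional change of ABCC3 in HepaRG after 48 h treatment, determined by qRT-PCR normalized to endogenous controls. Concentrations spanned eight half-log steps to 100 uM in 0.5% DMSO.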

[14] = read-out: ABC Transporter (ABCB11), ABCB11 (gene 8647); test: LTEA_HepaRG_ABCB11: Life Technologies and Expression Analysis (LTEA) Assay for ABC Transporter (ABCB11) using HepaRG (AID 2283463)
Outline: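 ABCB11 transcript levels are read by Fluidigm TaqMan qRT-PCR after 48 h chemical treatment of human HepaRG cells. Concentrations span 100 uM downward in half-log steps with 0.5% DMSO; gain or loss is fitted against DMSO controls.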

[15] = read-out: ABC Transporter (ABCC2), ABCC2 (gene 1244); test: LTEA_HepaRG_ABCC2: Life Technologies and Expression Analysis (LTEA) Assay for ABC Transporter (ABCC2) using HepaRG (AID 2283464)
Outline: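 After plating and 48 h culture, HepaRG medium is replaced with serum-free induction medium and chemicals are added (8 concentrations, max 100 uM, 0.5% DMSO) for 48 h. Total RNA then undergoes qRT-PCR for ABCC2 with housekeeping normalization.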

[16] = read-out: Broad substrate specificity ATP-binding cassette transporter ABCG2 (Homo sapiens) (UniProt Q9UNQ0); test: LTEA_HepaRG_ABCG2: Life Technologies and Expression Analysis (LTEA) Assay for ABC Transporter (ABCG2) using HepaRG (AID 2283465)
Outline: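 Read-out is ABCG2 mRNA induction or loss quantified by qRT-PCR after 48 h chemical treatment of human HepaRG cells, normalized to three housekeeping genes. Concentrations reached 100 uM top in half-log steps; fitting was bidirectional against 0.5% DMSO.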

[17] = read-out: ATP-citrate lyase (ACLY), ACLY (gene 47); test: LTEA_HepaRG_ACLY: Life Technologies and Expression Analysis (LTEA) Assay for ATP-citrate lyase (ACLY) using HepaRG (AID 2283466)
Outline: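 HepaRG, 48 h exposure, 8-pt half-log dilutions (top 100 uM), 0.5% DMSO. Readout: ACLY mRNA, TaqMan qRT-PCR, housekeeping-normalized (ACTB/GAPDH/POLR2A). Bidirectional curve fit vs DMSO.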

[18] = read-out: Peroxisomal acyl-coenzyme A oxidase 1 (ACOX1) gene, ACOX1 (gene 51); test: LTEA_HepaRG_ACOX1: Life Technologies and Expression Analysis (LTEA) Assay for Peroxisomal acyl-coenzyme A oxidase 1 (ACOX1) gene using HepaRG (AID 2283467)
Outline: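 Measured by qRT-PCR against three housekeeping genes: ACOX1 transcript change in human HepaRG cells after 48 h dosing. Concentrations ran up to 100 uM in half-log steps. Curves were fitted bidirectionally relative to 0.5% DMSO.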

[19] = read-out: Cyclin D2 (CCND2), CCND2 (gene 894); test: LTEA_HepaRG_CCND2: Life Technologies and Expression Analysis (LTEA) Assay for Cyclin D2 (CCND2) using HepaRG (AID 2283449)
Outline: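 Read-out is CCND2 mRNA level measured by qRT-PCR in human HepaRG liver cells and normalised to three housekeeping genes. Chemicals were applied for 48 h at up to 100 uM, with gain or loss fitted relative to 0.5% DMSO.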

Chain of Broad substrate specificity ATP-binding cassette transporter ABCG2 (Homo sapiens) (Q9UNQ0 whole entry, looked up): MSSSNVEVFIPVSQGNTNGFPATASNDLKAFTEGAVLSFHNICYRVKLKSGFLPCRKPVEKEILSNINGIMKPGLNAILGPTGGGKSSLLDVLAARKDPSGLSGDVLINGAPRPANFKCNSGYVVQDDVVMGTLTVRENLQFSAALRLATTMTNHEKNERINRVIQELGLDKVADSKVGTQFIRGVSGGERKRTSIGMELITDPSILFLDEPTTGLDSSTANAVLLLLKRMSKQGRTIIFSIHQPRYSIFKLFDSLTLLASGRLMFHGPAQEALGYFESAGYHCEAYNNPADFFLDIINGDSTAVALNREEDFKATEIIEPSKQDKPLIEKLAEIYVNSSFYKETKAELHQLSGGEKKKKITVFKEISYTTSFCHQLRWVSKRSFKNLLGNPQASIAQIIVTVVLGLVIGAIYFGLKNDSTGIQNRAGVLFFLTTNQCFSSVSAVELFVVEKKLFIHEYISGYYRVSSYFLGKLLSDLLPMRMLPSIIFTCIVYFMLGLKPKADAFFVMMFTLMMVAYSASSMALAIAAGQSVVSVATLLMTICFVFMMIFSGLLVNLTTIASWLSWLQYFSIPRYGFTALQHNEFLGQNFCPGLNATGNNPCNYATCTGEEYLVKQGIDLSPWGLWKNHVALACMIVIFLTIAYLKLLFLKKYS
Chain of Fatty acid synthase (Homo sapiens) (P49327 whole entry, looked up): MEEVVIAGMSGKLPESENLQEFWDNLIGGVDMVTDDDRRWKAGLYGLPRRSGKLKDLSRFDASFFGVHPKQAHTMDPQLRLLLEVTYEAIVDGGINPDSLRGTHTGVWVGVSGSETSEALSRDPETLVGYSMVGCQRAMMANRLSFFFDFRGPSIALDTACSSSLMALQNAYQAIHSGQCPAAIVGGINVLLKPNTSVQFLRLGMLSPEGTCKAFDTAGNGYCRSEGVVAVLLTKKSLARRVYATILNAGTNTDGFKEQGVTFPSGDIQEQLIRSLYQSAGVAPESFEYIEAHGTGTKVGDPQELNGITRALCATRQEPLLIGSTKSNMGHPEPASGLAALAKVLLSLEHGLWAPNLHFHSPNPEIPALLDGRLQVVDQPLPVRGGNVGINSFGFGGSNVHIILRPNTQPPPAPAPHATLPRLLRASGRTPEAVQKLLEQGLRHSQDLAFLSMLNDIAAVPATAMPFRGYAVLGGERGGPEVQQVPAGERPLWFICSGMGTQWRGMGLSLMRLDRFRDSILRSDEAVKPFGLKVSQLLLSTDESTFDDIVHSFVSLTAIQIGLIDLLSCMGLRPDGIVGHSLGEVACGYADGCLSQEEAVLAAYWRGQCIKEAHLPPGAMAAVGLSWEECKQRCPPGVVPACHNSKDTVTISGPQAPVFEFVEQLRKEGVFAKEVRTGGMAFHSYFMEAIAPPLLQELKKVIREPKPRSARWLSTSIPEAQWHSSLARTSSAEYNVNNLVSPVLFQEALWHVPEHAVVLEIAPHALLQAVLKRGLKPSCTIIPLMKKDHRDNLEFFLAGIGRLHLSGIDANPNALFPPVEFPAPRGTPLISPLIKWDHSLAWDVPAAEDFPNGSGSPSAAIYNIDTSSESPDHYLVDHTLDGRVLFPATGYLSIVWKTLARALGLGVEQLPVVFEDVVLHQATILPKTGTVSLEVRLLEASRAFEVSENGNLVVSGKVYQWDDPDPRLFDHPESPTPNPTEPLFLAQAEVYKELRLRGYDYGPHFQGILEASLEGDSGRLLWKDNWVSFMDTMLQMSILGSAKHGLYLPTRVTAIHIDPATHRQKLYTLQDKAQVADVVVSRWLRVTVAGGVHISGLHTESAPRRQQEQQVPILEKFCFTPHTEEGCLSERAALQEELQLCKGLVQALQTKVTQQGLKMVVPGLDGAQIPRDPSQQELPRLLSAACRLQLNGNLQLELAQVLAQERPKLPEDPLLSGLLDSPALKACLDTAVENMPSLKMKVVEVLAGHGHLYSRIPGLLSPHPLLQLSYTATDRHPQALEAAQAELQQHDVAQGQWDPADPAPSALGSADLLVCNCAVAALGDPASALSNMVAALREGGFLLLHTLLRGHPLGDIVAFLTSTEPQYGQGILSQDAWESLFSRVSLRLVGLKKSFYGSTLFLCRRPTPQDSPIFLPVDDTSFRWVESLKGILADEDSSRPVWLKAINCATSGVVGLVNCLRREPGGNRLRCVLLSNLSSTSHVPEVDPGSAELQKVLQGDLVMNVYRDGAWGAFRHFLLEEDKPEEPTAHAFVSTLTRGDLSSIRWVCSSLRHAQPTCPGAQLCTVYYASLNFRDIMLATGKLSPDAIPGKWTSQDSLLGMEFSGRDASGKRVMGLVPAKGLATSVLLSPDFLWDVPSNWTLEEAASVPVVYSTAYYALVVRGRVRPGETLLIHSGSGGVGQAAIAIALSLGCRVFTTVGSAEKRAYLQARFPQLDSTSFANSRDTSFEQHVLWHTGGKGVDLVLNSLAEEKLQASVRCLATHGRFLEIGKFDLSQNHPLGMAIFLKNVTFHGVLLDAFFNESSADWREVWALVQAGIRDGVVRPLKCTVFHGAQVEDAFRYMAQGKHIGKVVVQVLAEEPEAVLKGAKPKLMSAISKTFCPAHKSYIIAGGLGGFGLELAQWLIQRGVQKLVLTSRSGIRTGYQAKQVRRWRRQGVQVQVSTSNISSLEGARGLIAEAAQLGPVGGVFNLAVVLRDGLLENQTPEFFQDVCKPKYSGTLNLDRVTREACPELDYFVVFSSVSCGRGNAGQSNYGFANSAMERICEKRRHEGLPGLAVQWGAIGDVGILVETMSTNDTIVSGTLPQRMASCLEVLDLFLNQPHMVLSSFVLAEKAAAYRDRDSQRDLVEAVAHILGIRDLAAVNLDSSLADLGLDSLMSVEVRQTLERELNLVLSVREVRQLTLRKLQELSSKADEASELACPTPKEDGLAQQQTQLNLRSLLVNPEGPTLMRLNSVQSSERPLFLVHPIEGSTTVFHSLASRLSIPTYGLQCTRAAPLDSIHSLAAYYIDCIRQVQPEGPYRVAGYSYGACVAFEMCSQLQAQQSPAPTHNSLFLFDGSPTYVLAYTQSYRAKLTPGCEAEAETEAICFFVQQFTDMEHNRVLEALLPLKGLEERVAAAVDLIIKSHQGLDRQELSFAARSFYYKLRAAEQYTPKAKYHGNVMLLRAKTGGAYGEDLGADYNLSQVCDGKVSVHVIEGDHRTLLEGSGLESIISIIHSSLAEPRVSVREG

CCCCCCCCOC(=O)CCCCCCCCC(=O)OCCCCCCCC
outcome [1]: inactive
outcome [2]: inactive
outcome [3]: inactive
outcome [4]: inactive
outcome [5]: inactive
AC50 [6]: 30.3 µM (active)
outcome [7]: inactive
outcome [8]: inactive
outcome [9]: inactive
outcome [10]: inactive
outcome [11]: inactive
outcome [12]: inactive
outcome [13]: inactive
outcome [14]: inactive
outcome [15]: inactive
outcome [16]: inactive
outcome [17]: inactive
outcome [18]: inactive

CC1=C(/C=C/C(C)=C/C=C/C(C)=C/C(=O)O)C(C)(C)CCC1
outcome [19]: inactive
outcome [2]: inactive
outcome [3]: inactive
AC50 [4]: 9.37 µM (active)
AC50 [5]: 0.446 µM (active)
AC50 [6]: 35.9 µM (active)
AC50 [7]: 5.84 µM (active)
outcome [8]: inactive
outcome [9]: inactive
outcome [10]: inactive
AC50 [11]: 0.81 µM (active)
outcome [12]: inactive
outcome [13]: inactive
AC50 [14]: 29.4 µM (active)
outcome [15]: inactive
AC50 [16]: 3.14 µM (active)
outcome [17]: inactive

CCN(CC)CCNc1ccc(CNC=O)c2sc3ccc(OC)cc3c(=O)c12
outcome [19]: inactive
outcome [2]: inactive
outcome [3]: inactive
AC50 [4]: 17.5 µM (active)
AC50 [5]: 34.6 µM (active)
AC50 [6]: 4.07 µM (active)
AC50 [7]: 27.5 µM (active)
AC50 [8]: 13.3 µM (active)
outcome [9]: inactive
AC50 [10]: 50 µM (active)
AC50 [11]: 60.8 µM (active)
AC50 [12]: 11.4 µM (active)
AC50 [13]: 86.6 µM (active)
AC50 [14]: 11.4 µM (active)
AC50 [16]: 9.65 µM (active)
AC50 [17]: 83.2 µM (active)
AC50 [18]: 50 µM (active)

c1ccc2cc3c(ccc4ccccc43)cc2c1
AC50 [1]: 4.82 µM (active)
outcome [19]: inactive
outcome [2]: inactive
AC50 [3]: 9.56 µM (active)
AC50 [4]: 15.4 µM (active)
AC50 [5]: 13.6 µM (active)
AC50 [6]: 1.66 µM (active)
AC50 [7]: 10.5 µM (active)
AC50 [8]: 17.8 µM (active)
outcome [9]: inactive
AC50 [10]: 6.54 µM (active)
AC50 [11]: 13.2 µM (active)
AC50 [12]: 20.1 µM (active)
outcome [13]: inactive
AC50 [14]: 14.6 µM (active)
outcome [16]: inactive
outcome [17]: inactive
AC50 [18]: 18.8 µM (active)

CCCOC(=O)c1ccc(O)cc1
outcome [19]: inactive
outcome [2]: inactive
outcome [3]: inactive
outcome [4]: inactive
outcome [5]: inactive
outcome [6]: inactive
outcome [7]: inactive
outcome [8]: inactive
outcome [9]: inactive
outcome [10]: inactive
outcome [11]: inactive
outcome [12]: inactive
outcome [13]: inactive
outcome [14]: inactive
outcome [16]: inactive
outcome [17]: inactive

N#C[C@@H]1CC(F)(F)CN1C(=O)CNC1CC2CCC(C1)N2c1ncccn1 (stereo partly drawn)
outcome [1]: inactive
outcome [19]: inactive
outcome [2]: inactive
outcome [3]: inactive
outcome [4]: inactive
outcome [5]: inactive
AC50 [6]: 72.1 µM (active)
outcome [7]: inactive
outcome [8]: inactive
outcome [9]: inactive
outcome [10]: inactive
outcome [11]: inactive
outcome [12]: inactive
outcome [13]: inactive
outcome [14]: inactive
outcome [16]: inactive
outcome [17]: inactive

From PubChem BioAssay (EPA / NIEHS)
